SRC2 TRFRET art: TR-FRET signal artefacts, primary screen, artefact control for PPARgamma SRC-2 agonist project, biochemical; TR-FRET artefact counter-screen; hits give high values; actives 0.4% (n = 200,000); TR-FRET ratio at 8 µM
PPARg SRC-1 ag: PPARgamma agonists recruiting SRC-1 coactivator, primary screen, biochemical; Peroxisome proliferator-activated receptor gamma (Homo sapiens), P37231; PPARgamma-SRC-1 coactivator recruitment biochemical assay; activation, % at 8 µM; actives 0.41% (n = 200,000); in the data active = activation above about 19%;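 note: 0% = DMSO and 100% = reference agonist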
Target sequence (P37231 whole entry, looked up): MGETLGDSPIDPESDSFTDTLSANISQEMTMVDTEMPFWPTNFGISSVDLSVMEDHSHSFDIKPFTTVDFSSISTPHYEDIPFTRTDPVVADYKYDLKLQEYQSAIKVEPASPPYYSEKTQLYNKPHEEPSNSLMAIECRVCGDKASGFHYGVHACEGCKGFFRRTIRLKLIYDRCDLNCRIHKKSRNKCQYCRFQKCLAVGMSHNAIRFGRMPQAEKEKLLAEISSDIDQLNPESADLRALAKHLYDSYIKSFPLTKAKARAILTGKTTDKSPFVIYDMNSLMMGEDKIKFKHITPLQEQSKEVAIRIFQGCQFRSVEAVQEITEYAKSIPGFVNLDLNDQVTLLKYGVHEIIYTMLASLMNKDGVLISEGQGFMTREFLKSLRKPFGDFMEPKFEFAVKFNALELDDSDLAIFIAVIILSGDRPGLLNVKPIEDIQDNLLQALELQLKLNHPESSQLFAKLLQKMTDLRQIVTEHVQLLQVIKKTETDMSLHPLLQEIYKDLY
SRC3 TRFRET art: TR-FRET detection interference compounds, artefact control for PPARgamma SRC-3 recruitment agonists, biochemical, TR-FRET ratio | TR-FRET artefact counter-screen, PPARgamma/SRC-3 format; hits give high values | TR-FRET ratio at 8 µM | actives 0.39% (n = 99,000)
SRC1 TRFRET art: TR-FRET detection interference compounds, primary screen, artefact control for PPARgamma SRC-1 recruitment agonists, biochemical, TR-FRET emission ratio; TR-FRET ratio at 8 µM; AID 1051, 2008; TR-FRET detection artefact counter-screen; hits give high values; actives 0.34% (n = 99,000); in the data active = TR-FRET ratio above about 2300
PPARg SRC-3 ag: PPARgamma agonists recruiting SRC-3 coactivator, primary screen, biochemical; Peroxisome proliferator-activated receptor gamma (Homo sapiens), P37231; actives 0.26% (n = 200,000); activation, % at 8 µM; biochemical PPARgamma/SRC-3 coactivator recruitment assay; AID 731, 2007; in the data active = activation above about 23%;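 note: 0% = DMSO and 100% = reference agonist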
PPARg SRC-2 ag: agonists of PPARg-SRC-2 recruitment, primary screen, biochemical, HTS. actives 0.34% (n = 200,000). Peroxisome proliferator-activated receptor gamma (Homo sapiens), P37231. AID 1032, 2008. PPARgamma LBD-SRC-2 recruitment. activation, % at 8 µM; in the data active = activation above about 22%;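 note: 0% = vehicle and 100% = reference agonist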
PPARg SRC2 conf: agonists of PPARgamma SRC-2 coactivator recruitment, confirmation, biochemical, HTS; shares compounds with PPARg SRC-3 ag; biochemical SRC-2 recruitment by PPARgamma; activation, % at 8 µM; actives 52% (n = 790); in the data active = activation above about 22%;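 note: 0% = vehicle alone and 100% = reference agonist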
PPARg SRC1 ag: PPARgamma agonists recruiting SRC-1 coactivator, confirmation, biochemical; shares compounds with PPARg SRC-3 ag; PPARgamma–SRC-1 coactivator recruitment biochemical assay; activation, % at 8 µM; actives 43% (n = 790); in the data active = activation above about 20%;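 note: 0% = vehicle wells and 100% = reference agonist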
PPARg SRC3 conf: PPARgamma-driven SRC-3 coactivator recruitment agonists, confirmation, biochemical | shares compounds with PPARg SRC-3 ag | activation, % at 8 µM | AID 1301, 2008 | actives 29% (n = 790) | biochemical PPARgamma-SRC-3 coactivator recruitment, agonist mode; in the data active = activation above about 24%;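 note: 0% = vehicle wells and 100% = reference agonist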
An asterisk follows results filed as active. Only some compounds are listed: those with a hit (about 0.84% of all), similar ones and a draw of the others. Cut-off read from the data, not from the text of the source, unless noted: active = TR-FRET ratio above about 2000; inactive = the rest.

CCC(=Nc1ccc(N)cc1)C1=C(O)C(C(=O)OC)C(C)(C)CC1=O (stereo not drawn) was read as SRC2 TRFRET art 1785, PPARg SRC-1 ag 23*, PPARg SRC-3 ag 38*, PPARg SRC-2 ag 23*, PPARg SRC2 conf 1, PPARg SRC1 ag 4 and PPARg SRC3 conf 6.
`COC(=O)Cn1c(=NC(=O)c2nc3ccccc3s2)sc2cc(S(C)(=O)=O)ccc21` gave SRC2 TRFRET art 1354, PPARg SRC-1 ag -9, SRC3 TRFRET art 1429, SRC1 TRFRET art 1549, PPARg SRC-3 ag -2 and PPARg SRC-2 ag -1.
`O=C(C1=C(O)C(=O)N(CCCN2CCOCC2)C1c1ccncc1)c1cc2ccccc2o1` (stereo not drawn) gave SRC2 TRFRET art 1889, PPARg SRC-1 ag 23*, SRC3 TRFRET art 2068*, SRC1 TRFRET art 2425*, PPARg SRC-3 ag 7, PPARg SRC-2 ag 21, PPARg SRC2 conf 25*, PPARg SRC1 ag 16 and PPARg SRC3 conf 16.
For C=CCN1C(=O)N(/C=C/C)c2cccc3cccc1c23 the results were SRC2 TRFRET art 1459, PPARg SRC-1 ag -2, PPARg SRC-3 ag -4 and PPARg SRC-2 ag -1.
Cc1ccc(C(=O)NCCc2ccc(S(=O)(=O)N3CCCC3)cc2)cc1 was read as SRC2 TRFRET art 1639, PPARg SRC-1 ag 4, SRC3 TRFRET art 1782, SRC1 TRFRET art 1940, PPARg SRC-3 ag 0 and PPARg SRC-2 ag 0.
Screening O=C(Nc1ccc(F)cc1F)c1csc(-c2ccncc2)n1 returned SRC2 TRFRET art 1625, PPARg SRC-1 ag 4, SRC3 TRFRET art 1707, SRC1 TRFRET art 1880, PPARg SRC-3 ag 4 and PPARg SRC-2 ag 2.
Screening Cc1ccc(N=Cc2sc(O)c3ccccc23)c(C)c1 returned SRC2 TRFRET art 1462, PPARg SRC-1 ag 16, PPARg SRC-3 ag 6 and PPARg SRC-2 ag 8.
Screening Cc1c(C(=O)/C=C/c2cccs2)oc2ccc(F)cc12 returned SRC2 TRFRET art 2116*, PPARg SRC-1 ag 28*, PPARg SRC-3 ag 24, PPARg SRC-2 ag 14, PPARg SRC2 conf 11, PPARg SRC1 ag 9 and PPARg SRC3 conf 7.
`CC(=O)c1cccc(S(=O)(=O)N2CCN(c3nc4cc(C)cc(C)c4cc3C#N)CC2)c1` gave SRC2 TRFRET art 1642, PPARg SRC-1 ag 26*, PPARg SRC-3 ag 39*, PPARg SRC-2 ag -6, PPARg SRC2 conf -1, PPARg SRC1 ag -2 and PPARg SRC3 conf -4.
Cc1cc(C)c(NC(=O)CSc2nc3ccc(NC(=O)CSc4nnnn4Cc4ccccc4)cc3s2)c(C)c1 was read as SRC2 TRFRET art 1906, PPARg SRC-1 ag 10, PPARg SRC-3 ag 15, PPARg SRC-2 ag 24*, PPARg SRC2 conf 9, PPARg SRC1 ag 10 and PPARg SRC3 conf 8.
Screening COc1cccc(NC(=O)CSc2c3c(nc4ccccc24)CCCC3)c1 returned SRC2 TRFRET art 1718, PPARg SRC-1 ag 21*, SRC3 TRFRET art 2050, SRC1 TRFRET art 2392*, PPARg SRC-3 ag 13, PPARg SRC-2 ag 21, PPARg SRC2 conf 22*, PPARg SRC1 ag 17 and PPARg SRC3 conf 15.
Cc1onc(-c2ccccc2Cl)c1C(=O)Nc1nnc(-c2ccc(Cl)cc2Cl)s1 was read as SRC2 TRFRET art 1847, PPARg SRC-1 ag 23*, PPARg SRC-3 ag 15, PPARg SRC-2 ag 18, PPARg SRC2 conf 31*, PPARg SRC1 ag 23* and PPARg SRC3 conf 20.
COCc1cc(C)nc2sc3c(=O)oc(C)nc3c12 was read as SRC2 TRFRET art 1809, PPARg SRC-1 ag 20*, PPARg SRC-3 ag 3, PPARg SRC-2 ag 13, PPARg SRC2 conf 7, PPARg SRC1 ag 2 and PPARg SRC3 conf 1.
COc1cccc(C(=O)N=c2sc3cc(S(C)(=O)=O)ccc3n2C)c1 was read as SRC2 TRFRET art 1798, PPARg SRC-1 ag 27*, SRC3 TRFRET art 1660, SRC1 TRFRET art 1973, PPARg SRC-3 ag 16, PPARg SRC-2 ag 19, PPARg SRC2 conf 14, PPARg SRC1 ag 6 and PPARg SRC3 conf 4.
For O=C(Cn1c2[n+](c3ccc(C(F)(F)F)cc31)CCCCC2)Nc1ccc(Br)cc1 the results were SRC2 TRFRET art 1745, PPARg SRC-1 ag 1, SRC3 TRFRET art 1456, SRC1 TRFRET art 1824, PPARg SRC-3 ag -1 and PPARg SRC-2 ag 9.
CCOc1ccc(NC(=S)C(C#N)=C2N(C)c3ccccc3N2C)cc1 was read as SRC2 TRFRET art 1563, PPARg SRC-1 ag 23*, SRC3 TRFRET art 1702, SRC1 TRFRET art 1817, PPARg SRC-3 ag 0, PPARg SRC-2 ag 18, PPARg SRC2 conf 0, PPARg SRC1 ag -1 and PPARg SRC3 conf 3.
`C#CCSc1ncc(-c2ccccc2)cn1` gave SRC2 TRFRET art 1733, PPARg SRC-1 ag 21*, SRC3 TRFRET art 1553, SRC1 TRFRET art 2074, PPARg SRC-3 ag 6, PPARg SRC-2 ag 10, PPARg SRC2 conf 5, PPARg SRC1 ag 4 and PPARg SRC3 conf 5.
`COc1cccc(/C=N/NC(=O)C(C)n2nc(C)c([N+](=O)[O-])c2C)c1O` (stereo not drawn) gave SRC2 TRFRET art 1441, PPARg SRC-1 ag 8, SRC3 TRFRET art 1499, SRC1 TRFRET art 1921, PPARg SRC-3 ag 4 and PPARg SRC-2 ag 8.
`Oc1ccc(N=Cc2ccc(-c3cccs3)s2)cc1` gave SRC2 TRFRET art 1957, PPARg SRC-1 ag 37*, PPARg SRC-3 ag 24, PPARg SRC-2 ag 26*, PPARg SRC2 conf 53*, PPARg SRC1 ag 46* and PPARg SRC3 conf 30*.
For CNC(=S)N1N=C(c2ccc(Br)cc2)CC1c1ccc(OC)cc1 (stereo not drawn) the results were SRC2 TRFRET art 2412*, PPARg SRC-1 ag 23*, SRC3 TRFRET art 2788*, SRC1 TRFRET art 2835*, PPARg SRC-3 ag 21, PPARg SRC-2 ag 18, PPARg SRC2 conf 37*, PPARg SRC1 ag 30* and PPARg SRC3 conf 21.
